Screens as filed in PubChem.
mHTT CaM bind: mutant huntingtin-calmodulin interaction inhibitors – biochemical, AlphaScreen, primary screen; P42858; AlphaScreen His-mHTT/GST-CaM binding, luminescence; inhibition, % at 15 µM; 190,000 tested, 3.6% active; AID 1671202, 2021;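 note: 0% = both proteins with DMSO and 100% = one protein alone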
Pf apPOL block: Pf-apPOL inhibitors, biochemical, fluorescence; Recombinant Pf-apPOL, molecular beacon fluorescence, 1.5 h; 210,000 tested, 0.25% active; inhibition, % at 10 µM; Plasmodium falciparum apicoplast DNA polymerase (apPOL)
An asterisk follows results filed as active; · = no result shown. Shown are actives, neighbours in structure and some others; about 3.5% of the full set was active somewhere. Cut-off read from the data, not from the text of the source: active = inhibition above about 50%; inactive = the rest.

SMILES	mHTT CaM bind	Pf apPOL block
CCN(CC)Cc1c(O)ccc2c1OC(=Cc1ccccc1C)C2=O	10	0
O=C1[C@H](Cc2ccccc2)NCCCC[C@H](c2ccc(Cl)cc2)N1Cc1ccc(Cl)cc1	11	-6
CC(=O)n1cc(/C=C2\C(=O)NN(c3ccccc3)C2=O)c(-c2ccc(F)cc2)n1	54*	-2
CCC(=O)Nc1cccc(-c2nnc(SCC(=O)c3ccc([N+](=O)[O-])cc3)n2C)c1	20	-1
O=C(Nc1ccc(S(=O)(=O)N2CCc3ccccc32)cc1)c1ccncc1	6	-5
CC(C)(C)Oc1ccc(C(=O)N(Cc2ccc(F)cc2)C2CCOC(C)(C)C2)cc1 (stereo not given)	56*	1
CC(=O)N1CCc2[nH]c3ccc(C(=O)NCCc4ccc(F)cc4)cc3c2C1	52*	-8
O=S(=O)(NCC(O)c1ccc(C(F)(F)F)cc1)c1ccc2c(c1)CCCC2 (stereo not given)	100*	-2
CCc1cc2c(=O)c(Oc3ccccc3)c(C)oc2cc1OC	2	-13
COC(=O)c1cnn2c3c(cnc12)CC(C)CC3 (stereo not given)	-2	-2
CN(CCCNC(=O)/C=C1\Sc2ccccc2NC1=O)c1ccccc1	24	-19
COc1cc(N2CN=c3s/c(=C\C=C\c4ccccc4)c(=O)n3C2)cc(OC)c1OC	55*	-6
O=C1OC(c2cccc(F)c2)=N/C1=C\c1ccc(F)cc1	6	-3
CC1Cc2ccccc2N1C(=O)c1ccc(Cl)cc1 (stereo not given)	-39	2
CC1(C)Nc2ccc(C(c3ccccc3)(c3ccccc3)c3ccccc3)cc2-c2c1ssc2=S	4	·
Oc1ccc(-c2[nH]ncc2Oc2ccccc2)c(O)c1O	100*	-2
Cc1nc(-c2cnccn2)nc2c1CCC(=O)N2Cc1ccccc1	9	-1
COC(=O)c1cc(Br)cc2ccccc12	-124	64*
C#CCOc1c(I)cc(C=O)cc1OCC	4	-8
O=C(NCCCOc1cccc2cccnc12)c1ccc2c(c1)OCO2	7	-4
CC(=O)N1N=C(c2ccc(Br)cc2)CC1c1ccc(N(C)C)cc1 (stereo not given)	74*	-10
Cn1nc(-c2nc(-c3ccccc3)no2)c2c1CCN(C(=O)NCc1ccccc1)C2	34	-5
CCOc1cc(/C=C2\C(=O)Nc3ccc(Br)cc32)cc(Br)c1OCC	9	0
Nc1c(C(=O)O)sc2nc3c(cc12)CCCC3	-4	·
Cc1nnc(NC(=O)c2ccc(S(=O)(=O)N3CCCC(C)C3)cc2)o1 (stereo not given)	24	-4
SMILES	mHTT CaM bind	Pf apPOL block
CC1=C(C(=O)Nc2cccc(C(F)(F)F)c2)C(c2cccc([N+](=O)[O-])c2)C2=C(CCCC2=O)N1 (stereo not given)	52*	-7
CN(C)c1ccc(CNC(=O)C2CCN(c3cc(N4CCSCC4)ncn3)CC2)cc1	19	-4
Cc1ccc(N2CCN(C(=O)c3sc(Nc4ccc(F)cn4)nc3C)CC2)cc1	78*	-6
CN(C)S(=O)(=O)Oc1cc2sc(=O)oc2cc1Cl	19	-5
COc1ccccc1-n1cnc2cc(NCc3ccc(Cl)cc3)ccc21	80*	0
COc1ccc(-c2c(C)oc3cc(OCC(=O)OC(C)(C)C)ccc3c2=O)cc1	-4	0
N=C1C(c2nc3ccccc3s2)=C(O)CN1CCc1ccccc1	-1	-1
O=C1OC(c2cccc(F)c2)=N/C1=C\c1cccs1	24	8
CCc1ccc(S(=O)(=O)N2CCc3c(c(-c4nc(C)no4)nn3C)C2)cc1	27	-2
CCc1nnc(NC(=O)c2cc(OC)c(OC)c(OC)c2)s1	1	1
CC1CCN(C(=O)c2ccc3c(c2)CC(=O)N3Cc2cccc(F)c2)CC1	57*	-2
CN(C)c1ccc(C2C(C(=O)c3cccs3)=C(O)C(=O)N2Cc2cccnc2)cc1 (stereo not given)	25	1
CCCCNC(=S)N(C1CCCCC1)C1CCCCC1	-34	·
O=C1c2cccc(Cl)c2C(=O)c2c1cccc2N1CCOCC1	88*	10
COc1ccc(C(O)(C(=O)NCc2ccccc2)c2ccc(OC)cc2)cc1	-4	16
Cn1nc(C(=O)NCc2ccc(Cl)cc2)c2c1CCN(C(=O)C1CC1)C2	83*	-6
O=C(Cc1ccc(F)cc1)N1CCC2(CC1)NC(=O)N(Cc1cccc(Cl)c1)C2=O	16	-8
CC(C)CCOc1ccc(COC2C(C(O)CO)OC3OC(C)(C)OC32)cc1 (stereo not given)	16	-7
COc1ccccc1/C=c1\sc2nc(=O)c(Cc3ccccc3)nn2c1=O	2	-1
COc1cccc2c1OC(C)(C)N1N=C(c3cccs3)CC21 (stereo not given)	61*	-26
CCCOc1ccc(C2Nc3ccc4ncccc4c3C3=C2C(=O)CCC3)cc1 (stereo not given)	58*	0
Oc1ccc(-c2[nH]ncc2Oc2ccccc2)c(O)c1	44	2
COc1cccc(-c2nc(C3CCN(C(=O)c4ccc(OC)c(F)c4)CC3)no2)c1	10	0
COc1ccc(Cl)cc1CN1CCN(c2ccc(N3C(=O)CCCC3=O)cc2[N+](=O)[O-])CC1	73*	-24
CC(C)CC(=O)Nc1cccc(NC(=O)c2cccs2)c1	-2	0
SMILES	mHTT CaM bind	Pf apPOL block
O=C(Nc1ccc(F)cc1)OCCN1CCCC12CCC(c1ccccc1)CC2 (stereo not given)	-15	-3
Cc1cccc(Nc2nccc(C3CCCN(C(=O)c4ccc(C#N)cc4)C3)n2)c1 (stereo not given)	14	-5
O=C(NCC1CCCO1)c1ccc2c(c1)NC(=O)C(N1CCCCC1)S2 (stereo not given)	-2	-12
N#Cc1ccc(-c2ccco2)[nH]c1=O	·	33
COC(=O)N1CCN(CCNC(=O)c2cccc3ccccc23)CC1	-16	-2
CC1(C)CC(=O)C2=C(C1)N=C1c3ccccc3C(=O)C1C2c1ccc(O)c(O)c1 (stereo not given)	48	12
CCOC(=O)N1CCc2c(sc(NC(=O)c3cc(C)on3)c2C(=O)OC)C1	-12	-2
COc1ccc([C@H]2C[C@H](O)[C@@H](n3cc(-c4ccc(F)cc4)nn3)CN2CC2CCCCC2)cc1	69*	1
CN(C)c1cccc(C(=O)NCC2CCN(c3cc(-c4ccccn4)[nH]n3)CC2)c1	55*	0
COc1ccc(Cl)cc1NC(=O)c1c(NCc2cccn2C)sc2c1CCCC2	65*	-15
Cc1ccc(-n2ncc3c(N4CCOCC4)ncnc32)c(C)c1	56*	-3
Cc1nc2ccccc2c(=O)n1Cc1cccnc1	0	-3
Cc1ccc(Nc2nccc(C3CCCN(C(=O)c4ccco4)C3)n2)cc1 (stereo not given)	87*	-5
Cc1ccc(N2CC(C(=O)Nc3ccc(Cl)cc3Cl)CC2=O)cc1 (stereo not given)	-5	-5
O=C(NCc1n[nH]c(=O)c2ccccc12)c1cccc2ccccc12	-8	-2
Cn1c(=O)nc2n(-c3cccc(C(F)(F)F)c3)c3ccccc3cc-2c1=O	-12	1
O=C(Nc1nnc(-c2ccco2)o1)c1c[nH]c2ccccc12	72*	-28
O=C(Nc1nc2n(n1)C(c1ccccc1)C=C(c1ccccc1)N2)c1ccccc1 (stereo not given)	59*	0
CC(=O)NC1CC(C)(C)NC(C)(C)C1	3	0
